From PMC4242493, “Sequence specificity incompletely defines the genome-wide occupancy of Myc”
Over roughly 33,000 sequences, “normalized occupancy” has its median near 0.075; the highest 2% begin near 0.095. For the sample, the highest values were picked, then their nearest neighbours and some sequences at random.

What follows are sequences tested against MaxL homodimer (Homo sapiens, UniProt P61244 1-160) (assay: universal protein-binding microarray (PBM); PBS-based mixture, 10 nM His-tagged protein dimer, 2% milk, 200 ng/uL BSA, 50 ng/uL salmon testes DNA, 0.02% TX-100; detection with Alexa 488 anti-His antibody;; high values mean tight binding). Details: protein: recombinant; tags: C-terminal His-tag (pET21a); chain copies: 2; dsDNA, one strand shown.
Sequence of MaxL homodimer (P61244 whole entry): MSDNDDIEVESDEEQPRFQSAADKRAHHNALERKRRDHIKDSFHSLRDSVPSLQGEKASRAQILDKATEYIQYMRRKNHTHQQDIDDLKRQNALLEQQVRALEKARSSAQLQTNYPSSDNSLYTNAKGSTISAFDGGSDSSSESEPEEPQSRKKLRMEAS
Outline: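 Agilent 4 x 44 K arrays carrying the 'all 10-mer' universal design were incubated with His-tagged protein dimer at 10 nM. Protein that bound was tagged using fluorophore-conjugated anti-His antibody at 10 ng/μL, and a GenePix 4400A scanned the arrays to give an intensity for every 8-mer. Each binding occupancy value expresses an intensity relative to the top-ranked intensity.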

Row | Sequence | binding signal
1 | GCATAGCC | 0.0775 normalized occupancy
2 | AGAACGAC | 0.0774 normalized occupancy
3 | AGCTACAA | 0.0722 normalized occupancy
4 | CACGTGCG | 0.641 normalized occupancy
5 | ATAGCGTA | 0.0819 normalized occupancy
6 | GGCGTGAA | 0.0776 normalized occupancy
7 | TGATTCCA | 0.0829 normalized occupancy
8 | GAGTTGCC | 0.0729 normalized occupancy
9 | AGATTTGC | 0.0766 normalized occupancy
10 | ACCCTGCA | 0.0751 normalized occupancy
11 | AATAAGTA | 0.0754 normalized occupancy
12 | AGAACGTA | 0.0742 normalized occupancy
13 | AAGCACGG | 0.0779 normalized occupancy
14 | CGCATAGC | 0.0734 normalized occupancy
15 | GCATGCTA | 0.112 normalized occupancy
16 | CCTATTAA | 0.0743 normalized occupancy
17 | CTCATGCA | 0.0963 normalized occupancy
18 | GTATGATA | 0.0877 normalized occupancy
19 | CCCATGGC | 0.0849 normalized occupancy
20 | GTACAAGA | 0.0806 normalized occupancy
21 | AACGCTGA | 0.0816 normalized occupancy
22 | ACGAAAGC | 0.0763 normalized occupancy
23 | AACATGCA | 0.0927 normalized occupancy
24 | ACATGCTC | 0.106 normalized occupancy
25 | GTATGCAC | 0.0856 normalized occupancy

Row | Sequence | binding signal
26 | AGGACCAT | 0.0823 normalized occupancy
27 | AACTTGCC | 0.0757 normalized occupancy
28 | ACCACGCC | 0.102 normalized occupancy
29 | CCGTGATA | 0.0782 normalized occupancy
30 | ACGCGTCG | 0.0769 normalized occupancy
31 | CAGGTGGC | 0.0954 normalized occupancy
32 | CCCCGTTA | 0.0766 normalized occupancy
33 | CCTCGCCG | 0.0725 normalized occupancy
34 | CCACGCCG | 0.0985 normalized occupancy
35 | CGCGTGCC | 0.118 normalized occupancy
36 | ACGTTGAA | 0.083 normalized occupancy
37 | AGTACACA | 0.0858 normalized occupancy
38 | AGGTGATC | 0.0832 normalized occupancy
39 | AGCGTGCA | 0.108 normalized occupancy
40 | CAGCATGG | 0.13 normalized occupancy
41 | AGATGCAG | 0.0757 normalized occupancy
42 | CGATTGGC | 0.0736 normalized occupancy
43 | AGCACGAA | 0.0827 normalized occupancy
44 | AGCGCATC | 0.0737 normalized occupancy
45 | GCACATGA | 0.12 normalized occupancy
46 | ACGATTAG | 0.0719 normalized occupancy
47 | ACGTAGCC | 0.0725 normalized occupancy
48 | CAACTATG | 0.0846 normalized occupancy
49 | CACGCACC | 0.0913 normalized occupancy
50 | GATATTCC | 0.0765 normalized occupancy

Row | Sequence | binding signal
51 | GACATGCA | 0.0909 normalized occupancy
52 | ACATGGGC | 0.0848 normalized occupancy
53 | AACGATGA | 0.0771 normalized occupancy
54 | CCGTGCAC | 0.0816 normalized occupancy
55 | AGGAATTG | 0.0797 normalized occupancy
56 | CCACCACG | 0.0914 normalized occupancy
57 | AAGTGACC | 0.0751 normalized occupancy
58 | ACATGCTG | 0.124 normalized occupancy
59 | AAATGTTG | 0.0794 normalized occupancy
60 | AAACACGG | 0.0741 normalized occupancy
61 | GAAATCAA | 0.075 normalized occupancy
62 | CTGACTAA | 0.0729 normalized occupancy
63 | CATGGCAA | 0.0963 normalized occupancy
64 | GCACACGC | 0.1 normalized occupancy
65 | GATCATCC | 0.0784 normalized occupancy
66 | GAATGCCC | 0.0765 normalized occupancy
67 | ATGGAGAA | 0.0775 normalized occupancy
68 | AACGCATT | 0.0767 normalized occupancy
69 | AGGCATGG | 0.0974 normalized occupancy
70 | AGATACAC | 0.0831 normalized occupancy
71 | ACAGCATG | 0.127 normalized occupancy
72 | CTAGCTAC | 0.0765 normalized occupancy
73 | CACCTGGA | 0.0905 normalized occupancy
74 | AACGAGGC | 0.0809 normalized occupancy
75 | AGCGTGCG | 0.109 normalized occupancy

Row | Sequence | binding signal
76 | ACCATGAA | 0.0755 normalized occupancy
77 | CCCATACC | 0.0872 normalized occupancy
78 | CACGCGTA | 0.121 normalized occupancy
79 | CTCGTGAC | 0.104 normalized occupancy
80 | ACATAGAA | 0.0839 normalized occupancy
81 | GCACGAGA | 0.098 normalized occupancy
82 | ACGCGCCC | 0.0753 normalized occupancy
83 | CTAATGTC | 0.0828 normalized occupancy
84 | GGTGGTAA | 0.0793 normalized occupancy
85 | ATAGCTTC | 0.074 normalized occupancy
86 | AGTCATGG | 0.0855 normalized occupancy
87 | GAGGCAGA | 0.0719 normalized occupancy
88 | ACATGCGG | 0.129 normalized occupancy
89 | ATATGTGA | 0.0878 normalized occupancy
90 | CCACACGG | 0.0835 normalized occupancy
91 | ACCACCTC | 0.0834 normalized occupancy
92 | ACCCACTA | 0.085 normalized occupancy
93 | AATAACAA | 0.0746 normalized occupancy
94 | AGTTCTAC | 0.0751 normalized occupancy
95 | GCGCACGC | 0.0964 normalized occupancy
96 | CCACCTGG | 0.105 normalized occupancy
97 | CCTTCCCA | 0.0748 normalized occupancy
98 | ATTAAAGA | 0.0773 normalized occupancy
99 | ACACAGTC | 0.0783 normalized occupancy
100 | ATACCACA | 0.089 normalized occupancy

Row | Sequence | binding signal
101 | GATGATTA | 0.0816 normalized occupancy
102 | ATCGTGCA | 0.0816 normalized occupancy
103 | GACGCGTA | 0.0737 normalized occupancy
104 | CATGCTGC | 0.122 normalized occupancy
105 | AAGCGTTC | 0.0728 normalized occupancy
106 | AGCACATG | 0.187 normalized occupancy
107 | ATATGCCG | 0.0773 normalized occupancy
108 | CATCTTCA | 0.0786 normalized occupancy
109 | ACCATGTA | 0.0876 normalized occupancy
110 | GAACGCTA | 0.0771 normalized occupancy
111 | ATTAGTCA | 0.0775 normalized occupancy
112 | CTCCACGC | 0.101 normalized occupancy
113 | AGTGTGTA | 0.0806 normalized occupancy
114 | CATGCATA | 0.0989 normalized occupancy
115 | CGCGTGAG | 0.109 normalized occupancy
116 | GCCATCAC | 0.0781 normalized occupancy
117 | AGGGTTGC | 0.0731 normalized occupancy
118 | CATGGGAC | 0.0894 normalized occupancy
119 | GAACACAC | 0.0767 normalized occupancy
120 | AGACCTTA | 0.0772 normalized occupancy
121 | AGGCATCC | 0.0757 normalized occupancy
122 | CAGATAAA | 0.078 normalized occupancy
123 | ATACATGA | 0.0834 normalized occupancy
124 | CAACGAGA | 0.0767 normalized occupancy
125 | GCACGCGA | 0.109 normalized occupancy

Row | Sequence | binding signal
126 | GGGTGCAA | 0.0755 normalized occupancy
127 | ACTTTGTG | 0.0718 normalized occupancy
128 | ACAGCTAT | 0.0762 normalized occupancy
129 | AAACCCAA | 0.0746 normalized occupancy
130 | ATCGTGCC | 0.08 normalized occupancy
131 | ACACATCC | 0.0784 normalized occupancy
132 | ACGGGTGA | 0.0801 normalized occupancy
133 | AATGGGGA | 0.0809 normalized occupancy
134 | AAACTAAC | 0.0741 normalized occupancy
135 | AGATAGGC | 0.078 normalized occupancy
136 | GCTAAATA | 0.079 normalized occupancy
137 | CCACGCGG | 0.32 normalized occupancy
138 | ACCGTAAC | 0.0752 normalized occupancy
139 | AAGTGATC | 0.0794 normalized occupancy
140 | CACGCTAA | 0.0891 normalized occupancy
141 | AGCATGCT | 0.134 normalized occupancy
142 | GACGTGAC | 0.0813 normalized occupancy
143 | AGGTGCAT | 0.0863 normalized occupancy
144 | ATATGCGC | 0.085 normalized occupancy
145 | ATAGCATG | 0.103 normalized occupancy
146 | GCTCGTGA | 0.0843 normalized occupancy
147 | ATAGAATC | 0.0826 normalized occupancy
148 | AAGCACTA | 0.0755 normalized occupancy
149 | AAGTGGAT | 0.0727 normalized occupancy
150 | GCCACCCC | 0.0827 normalized occupancy

Row | Sequence | binding signal
151 | GACATGCC | 0.0968 normalized occupancy
152 | ATAGCGTC | 0.0734 normalized occupancy
153 | ATCGTGGA | 0.084 normalized occupancy
154 | GAATGTGA | 0.0817 normalized occupancy
155 | CCCCCACG | 0.0958 normalized occupancy
156 | CCGTGCCC | 0.0733 normalized occupancy
157 | AAGCACGA | 0.0867 normalized occupancy
158 | ACATGGTA | 0.104 normalized occupancy
159 | TAAGGACA | 0.075 normalized occupancy
160 | ACATGCAA | 0.0826 normalized occupancy
161 | CGGGTGCA | 0.0755 normalized occupancy
162 | AGCGCGCG | 0.0841 normalized occupancy
163 | ACTTGGGG | 0.0791 normalized occupancy
164 | AACGCCTG | 0.0733 normalized occupancy
165 | CTGTGCAA | 0.0754 normalized occupancy
166 | CCGTGTTA | 0.0848 normalized occupancy
167 | GGATGTGA | 0.0786 normalized occupancy
168 | CACGTGCA | 0.588 normalized occupancy
169 | CCATTCGC | 0.0743 normalized occupancy
170 | CTTCTATC | 0.0768 normalized occupancy
171 | CACATGAC | 0.129 normalized occupancy
172 | GGAATAAA | 0.0741 normalized occupancy
173 | CTGTTGTA | 0.0736 normalized occupancy
174 | CACGCTAG | 0.0976 normalized occupancy
